Experimental data as given in ChEMBL document CHEMBL3988442, “University of Dundee, Small-Polar-MMV Screening Library” (2021).
The whole screen tested about 48,000 compounds, of which about 13,000 (27%) showed an effect of 50% or more. Some of the results follow.

tested on: Wolbachia pipientis; experiment: Anti-Wolbachia Cell-Based Screen; format: functional; parameters: scale not given: in the data most compounds retested in dose-response had high values; conditions: 5 µM

Compound	Percent Effect
COc1cc2c(cc1-c1nc3c(cnn3C(C)C(C)C)[nH]1)OCO2 (stereo not drawn)	-3.309%
COc1cccc(OC)c1C(=O)NCC(c1cccn1C)N1CCCC1 (stereo not drawn)	106.6%
CCc1cnc(N2CCN(CC(=O)Nc3c(C)n[nH]c3C)CC2)s1	-15.52%
CCOc1cccc(CCNC(=O)NC2CCc3[nH]ncc3C2)n1 (stereo not drawn)	4.598%
Cc1cccc(N2CCC(NC(C)c3cccs3)CC2)n1 (stereo not drawn)	-26.34%
Cc1nn(CC(=O)N2CCC3(CN(C)C(=O)O3)C2)c(=O)c2ccccc12 (stereo not drawn)	94.98%
CCCC1CCCN(Cc2csc(-c3cnn(C)c3)n2)CC1 (stereo not drawn)	-16.04%
COC1CCN(C(=O)Nc2cc(C(F)(F)F)c[nH]c2=O)CC1	107.9%
CC(=O)NCCCSCCOc1cccc(C#N)c1	-7.407%
CC(C)N1CCC(O)(CNC(=O)CC2OCCc3ccccc32)CC1 (stereo not drawn)	-11.76%
Cc1cnc(NCC(C)(C)N2CCN(C)CC2)nc1	-0.3057%
CC(C)c1n[nH]c(C2CN(C(=O)CCn3ccccc3=O)CCO2)n1 (stereo not drawn)	2.958%
N#Cc1ccc(OC2CCN(C(=O)Cc3cccs3)CC2)nc1	12.26%
CN1CC[C@H](c2ccccc2)[C@@H]2[C@H]1CCCCN2C(=O)c1cnccn1	-5.726%
O=C(NC1CCCCC1)N1C[C@H]2CN(c3cnccn3)C[C@@]2(C(=O)O)C1	-17.1%
Cc1ccc(N2CCCC(N3CCC(CO)CC3)C2=O)cc1 (stereo not drawn)	-5.905%
CN(C)Cc1nc(C(C)(C)NC(=O)c2ccc3ccccc3c2)no1	-5.67%
COCCN(Cc1cnn(C)c1)Cc1ccc(C)o1	2.974%
CCN(Cc1nc(COC)no1)Cc1cccnc1NC	-1.287%
CC(C)CC(NCc1cccs1)c1ccccn1 (stereo not drawn)	107.8%
NC(=O)C(NC(=O)CSCc1ccc(Cl)s1)c1ccccc1 (stereo not drawn)	12.02%
COc1cccc2c1N(Cc1nc3c(cnn3C)c(=O)[nH]1)CCC2	-0.8657%
COCCN1C[C@@H]2CN(C(=O)CC3CC3)C[C@@H]2C1=O	3.353%
Cc1cc(C2CCCN2C(=O)NCc2cccnc2N(C)C)on1 (stereo not drawn)	-7.167%

Compound	Percent Effect
CC(=O)NCC1CN(c2ccc3c(Cl)ccnc3c2F)CCO1 (stereo not drawn)	-19.58%
CN(C)CCN1C(=O)CCCC12CCCN(C(=O)c1cc[nH]n1)C2.O=C(O)C(F)(F)F (stereo not drawn)	101.5%
Cn1ccc(C(=O)NC2CCC23CCN(Cc2ccc(F)cc2)CC3)c1.O=C(O)C(F)(F)F (stereo not drawn)	104.6%
Cc1ccc(CN2CC[C@@H](N3CCOCC3)[C@@H]2Cc2cccnc2)o1.O=C(O)C(F)(F)F.O=C(O)C(F)(F)F.O=C(O)C(F)(F)F	-6.789%
COc1cccc(S(=O)(=O)N2C[C@H](OC)[C@]3(CCCO3)C2)c1	151.5%
c1ccc(-c2nc(CN3CCOC(Cn4cccn4)C3)co2)cc1 (stereo not drawn)	93.62%
O=C(NCCC1CN(Cc2cccnc2)CCO1)c1ccsc1 (stereo not drawn)	-9.218%
O=C(c1ccoc1)N1CCC2(C1)CN(c1ncccn1)C2	-1.221%
CC(NC(=O)NCc1cccc(N2CCCC2=O)c1)c1ccccc1 (stereo not drawn)	10.19%
N#Cc1ncn(CC(=O)N2CCCC2c2cccs2)n1 (stereo not drawn)	-17.52%
CC(NC(=O)Cn1cccn1)c1cccnc1 (stereo not drawn)	-3.155%
O=C(O)C(F)(F)F.O=C(O)C(F)(F)F.O=C(O)C(F)(F)F.c1cnc(NCc2noc3c2CN(CCN2CCCC2)CC3)nc1	-9.81%
CS(=O)(=O)c1ccc(CNC(=O)NCc2cc[nH]n2)cc1	1.077%
CC(C)N1CCC(NC(=O)NC2CCOc3ccc(Br)cc32)CC1 (stereo not drawn)	4.745%
CCCC1(CO)CCCN(Cc2ncccn2)C1 (stereo not drawn)	-3.233%
COc1cc(C)ccc1S(=O)(=O)N1CC[C@](C)(O)[C@H](C)C1	-18.99%
CCCc1noc(CN(C)Cc2ccc3c(c2)OCO3)n1	-4.394%
COc1cc(N2CCC3(CCN(Cc4csc(C)n4)C3=O)C2)ncn1.O=C(O)C(F)(F)F (stereo not drawn)	173.5%
CN(C)C(=O)COC[C@@]12CCC[C@@H]1CN(C1CCC1)C2.O=C(O)C(F)(F)F	4.654%
O=C(c1ccco1)N1CCOCC2(C1)CN(c1ccccc1)C(=O)CO2 (stereo not drawn)	-13.67%
CCCN1CCN(C(=O)c2cnccn2)[C@H]2CS(=O)(=O)C[C@H]21	-1.357%
CC(C)N1C[C@@H]2CN(C(=O)NCc3ccccc3)CCC[C@]2(C(=O)O)C1.O=C(O)C(F)(F)F	-4.508%
CCc1ncc2c(n1)CN(Cc1nc(-c3cccs3)no1)CC2	94.19%
CCCC(=O)N1CCc2nc3cc(OC)c(OC)cc3c(=O)n2CC1	121.4%

Compound	Percent Effect
CN1C(=O)CC(C(=O)O)C12CCN(Cc1ccc(Cl)cc1F)CC2 (stereo not drawn)	5.202%
O=C(CCc1cccnc1)N1CCCC(n2cncn2)C1 (stereo not drawn)	-7.114%
OCCN1CCN(Cc2coc(-c3cccc(Cl)c3)n2)CC1	116.8%
COCCNC(=O)C1CN(Cc2ccncc2)Cc2ccnn2C1.O=C(O)C(F)(F)F.O=C(O)C(F)(F)F.O=C(O)C(F)(F)F (stereo not drawn)	13.9%
Cc1cccc(CNC(=O)CC2CCN(C(=O)C(C)C)CC2)n1	83.92%
N#Cc1ccc(N2CCCN(CC(=O)N3CCC3)CC2)cc1	4.301%
CCS(=O)(=O)N1CCO[C@H]2[C@H](OCCCn3cccn3)CC[C@@H]21.O=C(O)C(F)(F)F	3.946%
COc1ccc(CN(C)[C@@H]2CN(C(=O)c3cccs3)C[C@H]2O)cc1	-2.392%
CCn1ncc2c1C(COC)CN(Cc1ccsc1)C2 (stereo not drawn)	-10.45%
O=C(NC1CCC1)[C@@H]1C[C@@H]2CCN(CCc3ccccc3)C[C@H]2O1.O=C(O)C(F)(F)F	2.186%
O=C(O)C(F)(F)F.O=C(O)C(F)(F)F.c1csc(CN2Cc3nc(CN4CCCC4)oc3C2)c1	109.9%
COC(=O)C(NC(=O)c1cc(C)ccc1C)c1cccnc1 (stereo not drawn)	-6.12%
Cc1nc(CN2CC[C@@H]3[C@@H](CCC(=O)N3CCc3c[nH]cn3)C2)co1	-20.08%
COCC1c2nnn(CC3CC3)c2CCN1C(=O)c1ccnnc1 (stereo not drawn)	-5.349%
Cc1ccc(-c2noc(CN3CCOC(CN(C)C)C3)n2)cc1F (stereo not drawn)	-11.04%
C[C@@H]1CN(C(=O)c2cc(Cn3cnc4ccccc43)on2)C[C@H](C)O1	-0.2425%
Cc1cc(C)n2ncc(CN3CCC(Cn4cc(CO)nn4)CC3)c2n1	8.529%
Cc1occc1C(=O)N1CCC[C@]2(C[C@@H](OCc3ccncc3)CO2)C1.O=C(O)C(F)(F)F	-11.73%
CN(Cc1cccnc1)Cc1cn2c(n1)CN(C1CCOC1)CC2.O=C(O)C(F)(F)F.O=C(O)C(F)(F)F.O=C(O)C(F)(F)F (stereo not drawn)	86.19%
Cc1nn(C)c(N2CCOCC2)c1CNC1CCc2ccccc2C1 (stereo not drawn)	-5.455%
CC(=O)N1CCC[C@H]1C(=O)NCCOc1cccc(Cl)c1	1.208%
C[C@@H]1CN(C(=O)c2ccc[nH]2)C[C@]12CCN(CCN1CCCC1)C2=O.O=C(O)C(F)(F)F	108.3%
Cn1nc2c(cc1=O)CN(Cc1nnc(-c3ccco3)o1)CC2	-2.817%
CC(C)(C)C(=O)N1CCC(n2nc(-c3ccco3)ccc2=O)CC1	101.2%

Compound	Percent Effect
Cc1cc(CNc2ccc(C(F)(F)F)cc2)no1	98.51%
CCn1cnnc1Cn1cccc(C(F)(F)F)c1=O	-0.03218%
CC(C)CCc1nc(CNCC2CN(C)CCO2)cs1 (stereo not drawn)	94.45%
CCn1cc(S(=O)(=O)Nc2cccnc2-n2cccn2)nc1C	-8.927%
CCN(C)c1ccc(CNC(=O)c2ccc(NC(N)=O)cc2)cc1F	-59.71%
O=C1Nc2ccccc2NC12CCN(Cc1nnc(C3CC3)o1)CC2	10.49%
CCCNC(=O)c1cnc2n1CCCC2	-8.644%
CC(NC(=O)NCCCN1CCCCCC1)c1nncn1C (stereo not drawn)	-1.343%
N#Cc1c(SCCN2CCCCCC2)sc2c(O)cc(O)nc12	100.4%
CCCSc1ncc(Cl)c(C(=O)NC(CCSC)C(=O)O)n1 (stereo not drawn)	125.3%
NC(=O)C1(c2cnccn2)CCCN1Cc1cccc(Cl)c1 (stereo not drawn)	110.7%
CCN1CCN(C2CCN(Cc3noc(C)n3)CC2)C1=O	2.974%
Cn1nc(C2CN(C(=O)c3ccncc3)C2)c2nccnc21	104.9%
CC(=O)N1CCC2(CCN(C(=O)c3ccc(Cl)c(C(F)(F)F)c3)CC2)C1	-5.245%
Cc1cn2c(n1)CCC(NC(=O)c1c[nH]c(C)n1)C2 (stereo not drawn)	3.74%
CN(c1ccc(C(=O)NCCCN2CCOCC2)c(Cl)c1)S(C)(=O)=O	-4.637%
Cc1cccc2cc(C(=O)N3CCN(S(=O)(=O)N(C)C)CC3)n(C)c12	-7.336%
O=C(NCCCNC(=O)C1CCC1)NCCn1cccc1	-4.539%
CCC(=O)NC1CCN(c2cccc(CC)c2)CC1	-2.51%
COc1cc(N2CCCC(c3nccn3Cc3cscn3)C2)nc(N)n1 (stereo not drawn)	2.098%
Cc1cc(Cc2cccc(C(F)(F)F)c2)cc(C2CCCNC2)n1 (stereo not drawn)	97.1%
